Bioassay records deposited in PubChem BioAssay by National Center for Advancing Translational Sciences (NCATS).
Only some compounds are listed: those with a hit (about 5.7% of all), similar ones and a draw of the others.
A549 tox: counter-screen for Nrf2 inhibitors: cytotoxicity in A549 cells; A549 ARE-Fluc cells, CellTiter-Fluor viability, 18-24 h; Potency, µM (titrated, usually from 46 µM), actives largely listed as inhibitors; 390,000 tested, 0.16% active
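Cytotoxicity counterscreen: CellTiter-Fluor fluorescence was measured in A549 ARE_Fluc cells after 18-24 h of compound exposure in a concentration series. The subsequent BugLite luminescent read reports ARE-luciferase activity.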
PI4K2A block: PI4K2A (human) kinase inhibition | Q9BTU6 | activity change, negative = inhibition, % at 76.9 µM | 420,000 tested, 0.13% active | purified PI4K2A, ADP-Glo luminescence, 1 h; active compounds read low; in the data active means activity change below about -50%; inconclusive means mostly about -30% to -49%
Target sequence (Q9BTU6 whole entry, looked up): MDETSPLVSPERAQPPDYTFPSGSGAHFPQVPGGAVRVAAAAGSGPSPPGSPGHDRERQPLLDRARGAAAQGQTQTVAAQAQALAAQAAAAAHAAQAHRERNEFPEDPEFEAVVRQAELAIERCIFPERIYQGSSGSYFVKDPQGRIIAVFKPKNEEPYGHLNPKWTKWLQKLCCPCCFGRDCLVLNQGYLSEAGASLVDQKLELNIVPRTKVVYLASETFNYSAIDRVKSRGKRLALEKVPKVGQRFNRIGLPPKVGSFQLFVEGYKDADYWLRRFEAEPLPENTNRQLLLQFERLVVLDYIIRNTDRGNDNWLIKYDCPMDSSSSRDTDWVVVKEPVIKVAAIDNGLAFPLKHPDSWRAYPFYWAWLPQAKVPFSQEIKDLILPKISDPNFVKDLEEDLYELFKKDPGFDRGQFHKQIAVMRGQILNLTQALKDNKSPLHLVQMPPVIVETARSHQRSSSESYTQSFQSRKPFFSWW
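In this quantitative HTS, ADP production by PI4K2A was quantified luminescently after 1 h at ambient temperature; 100 microM adenosine served as plate-quality control.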
Nrf2 block: Nrf2 pathway inhibition. A549 ARE-Fluc reporter, luciferase luminescence, 18-24 h. Potency, µM (top dose mostly 46 µM), usual class: inhibitors. 360,000 tested, 2.1% active. AID 504444; further: nearly all actives have a fitted effect of over 60% in size
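Reporter: ARE-Fluc in A549. Exposure: 18-24 h, 37 °C, 5% CO2, 5% FBS OPTI-MEM. Readouts: fluorescent cytotoxicity (CellTiter-Fluor), then luminescent Nrf2 signal after BugLite.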
Giardia kill: Giardia lamblia killing. Giardia lamblia trophozoite viability. activity change, % at 7.66 µM, hits read low. 340,000 tested, 0.15% active. AID 540267; in the data active means activity change below about -80%; inconclusive means between about -30% and that limit;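 further: parasites exposed to compound for two days anaerobically before the ATP read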
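Giardia lamblia trophozoites (100 cells/well) were incubated with compounds for 48 h at 37 deg C under anaerobic conditions. Viability was read as ATP content by one-step luminescence after 15-30 min at room temperature.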
KB-V1 MDR tox: KB-V1 MDR subline cytotoxicity | KB-V1 MDR cells viability, CellTiter-Glo, 72 h | Potency, µM (titrated, usually from 46.1 µM), most hits filed as cytotoxic | 400,000 tested, 3.4% active | AID 1347076; further: nearly all actives have a fitted effect of over 60% in size
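Potencies derive from concentration-effect curves fitted to normalized luminescence (CellTiter-Glo) of KB-V1 cells treated for 72 h at 37 degrees C in phenol-red-free DMEM containing 10% FBS.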
KB-3-1 cytotox: kills parental KB-3-1 adenocarcinoma cells; 400,000 tested, 1.4% active; KB-3-1 viability, CellTiter-Glo ATP luminescence, 72 h; Potency, µM (titrated, usually from 46.1 µM), usual class: cytotoxic; AID 1347075; further: nearly all actives have a fitted effect of over 60% in size
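Screening of KB-3-1 cells (DMEM, 10% FBS, phenol-red free) ran from lowest to highest compound concentration; after 72 h at 37 °C viability was read luminescently and curves fitted.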
Hits are given with their value. Unless noted, the call rests on the fitted dose curve; in most records, active means well fitted curve in the direction sought with a large enough effect; inconclusive means small, poorly fitted or top-dose-only effect, or another doubt; inactive means no such curve, though single readings can be large; an effect the other way counts as inactive or inconclusive.

Results for CCN(C(=O)CSc1cc(-c2ccccc2)c2ccc(OC)cc2n1)C1CCS(=O)(=O)C1 (configuration not stated) ?
A549 tox: inconclusive; PI4K2A block: inactive; Nrf2 block: 23.1µM; Giardia kill: inactive; KB-V1 MDR tox: inactive; KB-3-1 cytotox: inactive

How did O=C(NCc1cccnc1)C1CCC(c2ccc(Cl)cc2)CC1 (configuration not stated) do in these assays?
A549 tox: inactive; PI4K2A block: inactive; Nrf2 block: 23.1µM; Giardia kill: inactive; KB-V1 MDR tox: inconclusive; KB-3-1 cytotox: inactive

Results for CC(C)C(=O)c1cn(CC(=O)N2CCCc3ccccc32)c2ccccc12 ?
A549 tox: inactive; PI4K2A block: inactive; Giardia kill: inactive; KB-V1 MDR tox: 5.17µM; KB-3-1 cytotox: inactive

What do the screens show for `O=C1N(Cc2cccc(Cl)c2)C[C@@H]2C[C@@H](c3cccn3-c3cccnc3)N3CCC[C@@]123`?
A549 tox: inactive; PI4K2A block: inactive; Nrf2 block: 21µM; Giardia kill: inactive; KB-V1 MDR tox: inconclusive; KB-3-1 cytotox: inconclusive

Results for CCN(CC)C(=O)CSc1nnc(-c2ccc(C(C)(C)C)cc2)n1Cc1ccco1 ?
PI4K2A block: inactive

What do the screens show for `Cc1c(NCc2cc(Cl)cc(Cl)c2O)c(=O)n(-c2ccccc2)n1C`?
A549 tox: inactive; PI4K2A block: inactive; Nrf2 block: inactive; Giardia kill: inactive; KB-V1 MDR tox: 20.6µM; KB-3-1 cytotox: inactive

What do the screens show for `CCOc1cc2[nH]c(=S)n(CC3CCCO3)c(=O)c2cc1OCC` (configuration not stated)?
A549 tox: inactive; PI4K2A block: inactive; Nrf2 block: inactive; Giardia kill: inactive; KB-V1 MDR tox: 11.6µM; KB-3-1 cytotox: inconclusive

How did CC1CCc2onc(C(=O)N3CCN(c4ccc(F)cc4)CC3)c2C1 (configuration not stated) do in these assays?
A549 tox: inactive; PI4K2A block: inactive; Nrf2 block: inconclusive

Results for O=C(COc1ccc2c(c1)CCC2)N1CCN(c2ccccc2F)CC1 ?
A549 tox: inactive; PI4K2A block: inactive; Nrf2 block: inactive; Giardia kill: inactive; KB-V1 MDR tox: 0.0037µM; KB-3-1 cytotox: inactive

What do the screens show for `Cc1onc(-c2ccccc2)c1C(=O)Nc1cc(C(F)(F)F)ccc1N1CCOCC1`?
A549 tox: inconclusive; PI4K2A block: inactive; Nrf2 block: inactive; Giardia kill: inactive; KB-V1 MDR tox: 5.17µM; KB-3-1 cytotox: 5.8µM

What do the screens show for `COc1ccc(CCNCc2c(C(=O)O)c(C)n(Cc3c(F)cccc3Cl)c2C)cc1OC`?
A549 tox: inactive; PI4K2A block: inactive; Nrf2 block: inconclusive; KB-V1 MDR tox: inconclusive; KB-3-1 cytotox: inactive

How did O=C1C=C(Nc2ccccc2O)c2ccccc2C1=O do in these assays?
A549 tox: inconclusive; PI4K2A block: inconclusive; Nrf2 block: inconclusive; Giardia kill: inactive; KB-V1 MDR tox: 20.6µM; KB-3-1 cytotox: 18.4µM

What do the screens show for `COc1cc(/C=C2\SC(=O)N(c3cccc(Cl)c3)C2=O)cc([N+](=O)[O-])c1O`?
A549 tox: 13µM; PI4K2A block: inactive; Nrf2 block: inconclusive; Giardia kill: inconclusive; KB-V1 MDR tox: inactive; KB-3-1 cytotox: inactive

Results for Cc1ccc(CN2CCN(CCCn3cnc4c(OCc5ccccc5)ncnc43)CC2)cc1 ?
A549 tox: inconclusive; PI4K2A block: inactive; Nrf2 block: inconclusive; Giardia kill: inactive; KB-V1 MDR tox: inactive; KB-3-1 cytotox: inactive

What do the screens show for `COc1ccc(OC)c(NC(=O)Cc2coc3cc(C)cc(C)c23)c1`?
A549 tox: inactive; PI4K2A block: inactive; Nrf2 block: inactive; Giardia kill: inactive; KB-V1 MDR tox: 16µM; KB-3-1 cytotox: inactive

How did CN(Cc1ccccc1)C(=O)c1oc(=O)c2ccccc2c1-c1ccccc1 do in these assays?
A549 tox: inactive; PI4K2A block: inactive; Nrf2 block: inactive; Giardia kill: inactive; KB-V1 MDR tox: 8.2µM; KB-3-1 cytotox: inactive

What do the screens show for `O=C(Nc1ccc2c(c1)OCO2)OC1CCC12CCCCC2` (configuration not stated)?
PI4K2A block: inactive

How did Cc1ccc(S(=O)(=O)N2CCOCC2)cc1NC(=O)COc1ccccc1Cc1ccccc1 do in these assays?
A549 tox: inactive; PI4K2A block: inactive; Nrf2 block: inconclusive; Giardia kill: inactive; KB-V1 MDR tox: inactive; KB-3-1 cytotox: inactive

How did COc1ccc2[nH]c3c(c2c1)CCN[C@]31C(=O)N(Cc2ccccc2)c2ccccc21 do in these assays?
PI4K2A block: inactive

What do the screens show for `CCC(=O)Nc1cc(-c2nn(C)c(=O)c3ccccc23)ccc1OC`?
A549 tox: inactive; PI4K2A block: inactive; Giardia kill: inactive; KB-V1 MDR tox: 12µM; KB-3-1 cytotox: inactive

How did O=C(NC1CCCC1)C(C1CC1)n1c(-c2cc3ccccc3[nH]2)nc2ccccc21 (configuration not stated) do in these assays?
PI4K2A block: inactive; KB-V1 MDR tox: inconclusive; KB-3-1 cytotox: inactive

What do the screens show for `CCSc1nc(-c2ccccc2)nc(C(Cl)Cl)n1`?
A549 tox: inconclusive; PI4K2A block: inactive; Nrf2 block: inconclusive; Giardia kill: inactive; KB-V1 MDR tox: inactive; KB-3-1 cytotox: 5.2µM

Results for COc1cccc(C2c3c(ncn(-c4ccccc4Br)c3=N)Oc3ccc4ccccc4c32)c1 (configuration not stated) ?
A549 tox: inactive; Nrf2 block: inactive

Results for CCC(NC(=O)CCCc1ccccc1)c1ccccc1 (configuration not stated) ?
A549 tox: inactive; PI4K2A block: inactive; Nrf2 block: inactive; Giardia kill: inactive; KB-V1 MDR tox: 18µM; KB-3-1 cytotox: inactive

How did CCOc1ccc(CCNC(=O)c2cccc(-n3cnnn3)c2)cc1OCC do in these assays?
A549 tox: inactive; PI4K2A block: inactive; Nrf2 block: inconclusive; Giardia kill: inactive; KB-V1 MDR tox: 18µM; KB-3-1 cytotox: inactive

What do the screens show for `COC1=C(Br)C(=O)c2nc(C)ccc2C1=O`?
PI4K2A block: inconclusive; KB-V1 MDR tox: inactive; KB-3-1 cytotox: inactive

Results for CCN(CC)c1ccc(/C=N/n2nnnc2N)c(O)c1 ?
PI4K2A block: inactive; Nrf2 block: inactive; Giardia kill: inactive; KB-V1 MDR tox: inconclusive; KB-3-1 cytotox: 16µM

What do the screens show for `Cc1ccccc1NC(=O)C1CCN(S(=O)(=O)c2ccc3c(c2)NC(=O)C(C)S3)CC1` (configuration not stated)?
A549 tox: inactive; PI4K2A block: inactive; Nrf2 block: inactive; Giardia kill: inactive; KB-V1 MDR tox: inactive; KB-3-1 cytotox: inactive

What do the screens show for `CN1C2=N[C@@H](c3ccc4c(c3)OCO4)CC(=O)N2/C(=C\c2ccccc2)[C@@H]1c1ccccc1`?
PI4K2A block: inactive

How did Cc1ccc(NC(=O)C2CC3CCC2C3)c(C)c1 (configuration not stated) do in these assays?
PI4K2A block: inactive

What do the screens show for `CS(=O)(=O)c1cccc(NC(=O)C2CC2)c1`?
A549 tox: inactive; PI4K2A block: inactive; Nrf2 block: inactive; Giardia kill: inactive; KB-V1 MDR tox: inactive; KB-3-1 cytotox: inactive

Results for COc1ccc(C2(C)CC(C)(C)Nc3ccccc32)cc1 (configuration not stated) ?
A549 tox: inactive; PI4K2A block: inactive; Nrf2 block: inconclusive; Giardia kill: inactive; KB-V1 MDR tox: inactive; KB-3-1 cytotox: inactive
